Measured values as given in PMC5700166.

What was measured:
Experiment in all cases: protein-binding microarray (PBM); PBM: ~300 nM protein, 6 mM HEPES pH 7.8, 80 mM KCl, 0.5 mM EDTA, 0.5 mM EGTA, 6% glycerol, 35 ng/ul poly-dIdC, 1% milk, 1 h, room temperature; Ap Aiptasia and Nv Nematostella (sea anemones) / Co Capsaspora / Aq Amphimedon (sponge) / Dm Drosophila / Hu human; RHD is the Rel homology domain; high values mean tight binding
Conditions in all cases: dsDNA, one strand shown
GST-Ap-NF-kB RHD = target: T1, GST-Ap-NF-kB RHD (Exaiptasia pallida (Aiptasia), UniProt A0A913YAJ5 2-422)
T1 sequence: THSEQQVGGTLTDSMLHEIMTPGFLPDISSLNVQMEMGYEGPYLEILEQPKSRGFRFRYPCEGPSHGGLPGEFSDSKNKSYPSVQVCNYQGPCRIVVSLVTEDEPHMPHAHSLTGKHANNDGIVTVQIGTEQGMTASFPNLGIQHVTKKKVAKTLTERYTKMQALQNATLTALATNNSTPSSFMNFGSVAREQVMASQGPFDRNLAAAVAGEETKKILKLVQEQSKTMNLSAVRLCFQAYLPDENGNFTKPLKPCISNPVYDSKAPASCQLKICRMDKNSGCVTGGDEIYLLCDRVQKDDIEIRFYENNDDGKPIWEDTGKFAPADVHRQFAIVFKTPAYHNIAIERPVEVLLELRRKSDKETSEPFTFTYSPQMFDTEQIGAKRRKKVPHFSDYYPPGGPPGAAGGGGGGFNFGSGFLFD

[1] = target: T2, GST-Nv-NF-kB (Cys allele) (Nematostella vectensis, UniProt E5G601 2-411)
T2 sequence: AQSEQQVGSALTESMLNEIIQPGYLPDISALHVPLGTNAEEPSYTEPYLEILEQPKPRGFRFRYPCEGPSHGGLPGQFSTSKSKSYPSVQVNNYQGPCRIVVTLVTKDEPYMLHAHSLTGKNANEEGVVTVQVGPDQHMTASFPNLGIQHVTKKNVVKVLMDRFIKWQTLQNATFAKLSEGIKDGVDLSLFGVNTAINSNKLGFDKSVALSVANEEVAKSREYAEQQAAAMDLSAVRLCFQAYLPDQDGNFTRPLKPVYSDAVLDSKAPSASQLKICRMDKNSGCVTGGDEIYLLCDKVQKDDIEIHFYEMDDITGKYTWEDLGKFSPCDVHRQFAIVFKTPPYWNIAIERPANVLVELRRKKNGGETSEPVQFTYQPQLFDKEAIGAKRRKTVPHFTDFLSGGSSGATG

GST-Co-NF-kB = target: T3, GST-Co-NF-kB (Capsaspora owczarzaki, UniProt F1ARL5 200-546)
T3 sequence: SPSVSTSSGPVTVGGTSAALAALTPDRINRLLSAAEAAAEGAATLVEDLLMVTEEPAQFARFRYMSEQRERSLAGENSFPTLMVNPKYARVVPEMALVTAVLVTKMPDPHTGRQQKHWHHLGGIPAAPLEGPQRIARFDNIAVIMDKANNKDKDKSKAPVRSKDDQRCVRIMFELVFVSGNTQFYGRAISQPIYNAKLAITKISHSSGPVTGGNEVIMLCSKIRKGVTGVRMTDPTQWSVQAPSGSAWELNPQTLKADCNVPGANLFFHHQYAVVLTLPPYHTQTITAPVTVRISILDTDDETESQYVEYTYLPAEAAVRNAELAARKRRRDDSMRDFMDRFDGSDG

GST-Dm-Relish = target: T4, GST-Dm-Relish (Drosophila melanogaster, UniProt Q94527 99-473)
T4 sequence: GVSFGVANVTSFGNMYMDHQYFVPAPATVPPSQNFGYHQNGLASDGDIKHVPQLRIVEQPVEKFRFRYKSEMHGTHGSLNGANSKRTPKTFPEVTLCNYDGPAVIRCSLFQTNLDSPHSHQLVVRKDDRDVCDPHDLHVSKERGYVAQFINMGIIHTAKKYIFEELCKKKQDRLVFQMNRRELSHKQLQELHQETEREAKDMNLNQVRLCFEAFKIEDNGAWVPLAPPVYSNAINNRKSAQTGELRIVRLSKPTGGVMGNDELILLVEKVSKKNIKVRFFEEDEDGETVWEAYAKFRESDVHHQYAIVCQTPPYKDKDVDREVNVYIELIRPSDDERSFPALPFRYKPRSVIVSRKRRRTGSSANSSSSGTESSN

GST-Aq-NF-kB = target: T5, GST-Aq-NF-kB (Amphimedon queenslandica, UniProt A9Y5G7 2-389)
T5 sequence: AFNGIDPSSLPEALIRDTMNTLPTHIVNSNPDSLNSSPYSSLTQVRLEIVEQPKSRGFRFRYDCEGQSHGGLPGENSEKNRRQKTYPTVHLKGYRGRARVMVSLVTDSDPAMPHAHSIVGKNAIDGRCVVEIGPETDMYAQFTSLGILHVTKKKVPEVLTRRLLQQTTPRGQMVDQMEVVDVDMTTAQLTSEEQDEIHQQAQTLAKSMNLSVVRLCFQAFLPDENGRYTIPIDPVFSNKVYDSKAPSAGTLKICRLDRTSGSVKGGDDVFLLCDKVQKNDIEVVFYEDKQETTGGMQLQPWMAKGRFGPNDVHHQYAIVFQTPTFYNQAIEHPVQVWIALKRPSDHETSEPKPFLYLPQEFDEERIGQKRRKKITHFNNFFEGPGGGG

Sequence | binding signal (GST-Ap-NF-kB RHD) [z-score] | binding signal [1] [z-score] | binding signal (GST-Co-NF-kB) [z-score] | binding signal (GST-Dm-Relish) [z-score] | binding signal (GST-Aq-NF-kB) [z-score]
CCGATTAACATCACGGAAACCCCTGATGTTAATCGGGTCTTGATTCGCTTGACGCTGCTG | 5.32 | 4.37 | 2.13 | 7.12 | 5.38
CCGATTAACATCACATGTTCCCCTGATGTTAATCGGGTCTTGATTCGCTTGACGCTGCTG | 4.94 | 5.26 | 6.79 | 3.04 | 4.62
CCGATTAACATCAGGAGTTTCCCTGATGTTAATCGGGTCTTGATTCGCTTGACGCTGCTG | 4.6 | 6.51 | 3.2 | 4.94 | 8.06
CCGATTAACATCAGGGAAATAAATGATGTTAATCGGGTCTTGATTCGCTTGACGCTGCTG | 2.39 | 4.44 | 4.38 | 2.1 | 4.44
CCGATTAACATCAAAAATCACCCTGATGTTAATCGGGTCTTGATTCGCTTGACGCTGCTG | 2.67 | 2.98 | 2.5 | 7.81 | 3.84
CCGATTAACATCAGGGAAACCCATGATGTTAATCGGGTCTTGATTCGCTTGACGCTGCTG | 3.64 | 4.19 | 2.54 | 8.17 | 4.85
CCGATTAACATCACATATTTCCCTGATGTTAATCGGGTCTTGATTCGCTTGACGCTGCTG | 3.32 | 4.97 | 4.94 | 1.93 | 5.18
CCGATTAACATCAGGGGAAGGTATGATGTTAATCGGGTCTTGATTCGCTTGACGCTGCTG | 3.33 | 4.71 | 5.15 | 2.58 | 3.96
CCGATTAACATCAAAACTTCCCATGATGTTAATCGGGTCTTGATTCGCTTGACGCTGCTG | 3.04 | 3.7 | 2.63 | 4.52 | 4.42
CCGATTAACATCAAGTACCCCCATGATGTTAATCGGGTCTTGATTCGCTTGACGCTGCTG | 4.72 | 2.7 | 4.36 | 2.25 | 2.6
CCGATTAACATCAGAACATTCCCTGATGTTAATCGGGTCTTGATTCGCTTGACGCTGCTG | 2.94 | 4.14 | 2.6 | 1.97 | 5
CCGATTAACATCAAATTCCCACTTGATGTTAATCGGGTCTTGATTCGCTTGACGCTGCTG | 2.15 | 4.13 | 2.26 | 4.38 | 2.47
CCGATTAACATCAAGGGAGTACCTGATGTTAATCGGGTCTTGATTCGCTTGACGCTGCTG | 4.45 | 2.9 | 1.52 | 3.08 | 2.71
CCGATTAACATCACCCCCCCCCGTGATGTTAATCGGGTCTTGATTCGCTTGACGCTGCTG | 7.33 | 5.51 | 7.6 | 6.11 | 5.46
CCGATTAACATCAGGGAACCCCATGATGTTAATCGGGTCTTGATTCGCTTGACGCTGCTG | 3.95 | 2.07 | 1.54 | 10.5 | 4.59
CCGATTAACATCACGGAACTCCCTGATGTTAATCGGGTCTTGATTCGCTTGACGCTGCTG | 3 | 3.34 | 1.42 | 4.06 | 4.43
CCGATTAACATCAGGGGAGCACCTGATGTTAATCGGGTCTTGATTCGCTTGACGCTGCTG | 4.77 | 3.52 | 3.23 | 4.91 | 4.81
CCGATTAACATCATGGGTGGGAATGATGTTAATCGGGTCTTGATTCGCTTGACGCTGCTG | 1.4 | 1.79 | 2.62 | 1.66 | 2.5
CCGATTAACATCAGGACTTCCCATGATGTTAATCGGGTCTTGATTCGCTTGACGCTGCTG | 3.08 | 2.46 | 1.82 | 7.81 | 4.72
CCGATTAACATCAGGGGGCAAGATGATGTTAATCGGGTCTTGATTCGCTTGACGCTGCTG | 2.07 | 2.14 | 2.69 | 1.01 | 2.76
CCGATTAACATCAGAATATTCCCTGATGTTAATCGGGTCTTGATTCGCTTGACGCTGCTG | 5.6 | 6.1 | 3.41 | 3.01 | 5.6
CCGATTAACATCAGGGGTTTCACTGATGTTAATCGGGTCTTGATTCGCTTGACGCTGCTG | 3.56 | 3.24 | 2.93 | 7.34 | 4.84
CCGATTAACATCACCACTTTCCCTGATGTTAATCGGGTCTTGATTCGCTTGACGCTGCTG | 3.21 | 4.07 | 3.94 | 1.32 | 3.11
CCGATTAACATCAGGGGGGGTTATGATGTTAATCGGGTCTTGATTCGCTTGACGCTGCTG | 6.15 | 3.92 | 4.45 | 6.55 | 5.06
CCGATTAACATCAAGAGACCCCCTGATGTTAATCGGGTCTTGATTCGCTTGACGCTGCTG | 5.03 | 2.88 | 2.08 | 3.99 | 3.76
CCGATTAACATCAGGAGAACCCCTGATGTTAATCGGGTCTTGATTCGCTTGACGCTGCTG | 4 | 3.59 | 1.26 | 3.65 | 5.68
CCGATTAACATCAGATATTTCCCTGATGTTAATCGGGTCTTGATTCGCTTGACGCTGCTG | 3.25 | 5.95 | 5.03 | 2.31 | 6.38
CCGATTAACATCACGGGAGTTCCTGATGTTAATCGGGTCTTGATTCGCTTGACGCTGCTG | 3.99 | 3.71 | 1.77 | 4.98 | 5.04
